This passage reports composite z-score, composite Z-score and z-score results from PubChem BioAssay.

Structures are written as SMILES. The source made the active and inactive calls.

One experiment addresses Albumin (Bos taurus) (UniProt P02769). Nature of the experiment: compounds binding labelled BSA control protein – biochemical, small-molecule microarray, Alexa647 label, 635/667 nm fluorescence, artefact control for SMM control protein annotation, profiling panel (AID 1118).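 Further: score merges 667 nm emission intensity and signal-to-noise per printed compound spot.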 Particulars: BSA-A647 binding, fluorescence 635 nm, higher = more signal.
Experiment [1] is described as follows: probe aXIP binding to arrayed compounds – biochemical, NeuroSMM set, 635/667 nm fluorescence, primary screen (AID 1119).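 Further: probe is the protein aXip251-270 applied at 1 µg/mL to compound-printed slides; binding of probe to printed compounds measured as 667 nm fluorescence plus signal to noise.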 The settings on record: small-molecule microarray, higher = more signal, called active from +8 up or from −8 down.
The nature of experiment [2]: probe aNOTCH3 binding on compound microarray – biochemical, small-molecule microarray, 635/667 nm fluorescence, primary screen (AID 1120).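 Further: probe is a biotin-tagged antibody raised against NOTCH3 rather than NOTCH3 protein; score merges spot fluorescence near 667 nm with spot signal to noise.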 The settings on record: higher = more signal.
The nature of experiment [3]: probe aNOTCH2 binding on compound microarray – biochemical, small-molecule microarray, 635/667 nm fluorescence, primary screen (AID 1121).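 Further: score merges feature fluorescence read at 667 nm with its signal to noise.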 The settings on record: higher = more signal.
Experiment [4] deals with Carbonic anhydrase 2 (Homo sapiens) (UniProt P00918). Nature of the experiment: compounds binding carbonic anhydrase 2 – biochemical, small-molecule microarray, Alexa647-labelled CAII, profiling panel (AID 1122). The settings on record: CAII-A647 binding fluorescence, higher = more signal.
Experiment [5] in a line: COS7 lysate on small-molecule microarray, probe aHis, 635 nm (AID 1123).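 Further: z-score combines 667nm fluorescence intensity with signal-to-noise per printed compound spot.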 The settings on record: COS7 cell lysate, fluorescence, higher = more signal.
Experiment [6] is described as follows: probe aLAP1 signal on lysate-treated microarray – cell lysate, small-molecule microarray, COS7 lysate, primary screen (AID 1124).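 Further: lysate comes from COS7 cells expressing LAP1 and is applied at 0.3 µg/mL; score merges spot fluorescence near 667 nm with signal-to-noise over triplicate slides.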 The settings on record: probe aLAP1, fluorescence, higher = more signal.
Another experiment relates to Sam68 (KHDRBS1). Nature of the experiment: compounds binding KHDRBS1 protein – biochemical, small-molecule microarray, 635 nm fluorescence, primary screen (AID 1125).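 Further: score merges 667 nm channel intensity with signal to noise over triplicate slides.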 Particulars: higher = more signal.
Experiment [7] concerns Chordin-like protein 2 (CHRDL2). Nature of the experiment: compounds binding chordin-like 2 – biochemical, small-molecule microarray, 635 nm fluorescence, primary screen (AID 1126).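 Further: printed compound slides probed with Chrdl2 protein at 4 µg/mL for 1 h at 4 C; score merges 667 nm emission intensity with signal to noise over three replicate slides.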 Particulars: fluorescence 635 nm, higher = more signal.
Experiment [8] has as its target Concanavalin-A (Canavalia ensiformis) (UniProt P02866). The experiment can be described thus: compounds binding concanavalin A lectin – biochemical, small-molecule microarray, Alexa647 label, 635 nm, artefact control for SMM control protein annotation, primary screen (AID 1127).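 Further: z combines 667 nm emission intensity with signal-to-noise across three replicate slides.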 The settings on record: ConA-A647 binding fluorescence, higher = more signal.
Experiment [9] can be described thus: compounds binding Alexa647 anti-His antibody – biochemical, small-molecule microarray, 635 nm fluorescence, artefact control for SMM control protein annotation, primary screen (AID 1128).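 Further: score merges feature fluorescence with signal-to-noise for each printed compound spot.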 The settings on record: higher = more signal.
Experiment [10] concerns Human papillomavirus type 1a E7 protein (residues 1-88). The experiment can be described thus: HPV1a E7 small-molecule binders, primary screen, biochemical, small-molecule microarray, residues 1-88, 635 nm (AID 1129). The settings on record: small-molecule microarray binding, fluorescence 635 nm; higher = more signal.
Experiment [11] has as its target Focal adhesion kinase 1 (Homo sapiens) (UniProt Q05397). Nature of the experiment: PTK2 protein binding on printed compound slides – biochemical, small-molecule microarray, 635/667 nm fluorescence, BSA, DTT, primary screen (AID 1130).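 Further: composite of spot emission at 667 nm and signal to noise over triplicate slides.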 Particulars: 635 nm fluorescence, higher = more signal.
Experiment [12] relates to Fibrinogen (Alexa647-labelled). The experiment can be described thus: Alexa647-fibrinogen binding to printed small molecules – biochemical, small-molecule microarray, 635/667 nm fluorescence, artefact control for SMM control-protein annotation, profiling panel (AID 1131).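 Further: z-score merges 667 nm fluorescence with per-spot signal-to-noise over triplicate slides.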 Particulars: fibrinogen-A647 binding fluorescence, higher = more signal.
Experiment [13] concerns the target Follistatin (Homo sapiens) (UniProt P19883). The experiment can be described thus: FST protein binding to printed compounds – biochemical, small-molecule microarray, 635/667 nm fluorescence, primary screen (AID 1132). Particulars: 635 nm fluorescence, higher = more signal.
The target in experiment [14] is Fibroblast growth factor 2 (Homo sapiens) (UniProt P09038). Nature of the experiment: basic fibroblast growth factor binding to printed compounds – biochemical, small-molecule microarray, 635/667 nm fluorescence, primary screen (AID 1133). The settings on record: FGF2, fluorescence 635/667, higher = more signal.
Sequence of Fibroblast growth factor 2 (Homo sapiens) (P09038 whole entry, looked up): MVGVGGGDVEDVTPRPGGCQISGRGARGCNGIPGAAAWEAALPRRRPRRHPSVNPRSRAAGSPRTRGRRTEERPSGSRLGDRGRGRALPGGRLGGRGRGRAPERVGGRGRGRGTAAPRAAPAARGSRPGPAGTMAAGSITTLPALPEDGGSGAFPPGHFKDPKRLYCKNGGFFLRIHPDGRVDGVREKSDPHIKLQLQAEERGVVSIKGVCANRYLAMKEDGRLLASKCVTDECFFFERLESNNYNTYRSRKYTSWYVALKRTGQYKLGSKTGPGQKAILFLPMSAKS
Experiment [15] is described as follows: JC-1 mitochondrial potential readout, lung cancer cells – cell-based, A549, JC-1 fluorescence, basal, 24 h, 100 nL, profiling panel (AID 1138).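 Further: A549 lung adenocarcinoma cells under basal conditions with no added stimulus; test concentration not given here.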 Particulars: higher = more signal.
For another experiment, the system named is Lefty1. The experiment can be described thus: Lefty1 protein binding to printed compounds – biochemical, small-molecule microarray, 635/667 nm fluorescence, primary screen (AID 1139). Particulars: fluorescence 635/667, higher = more signal.
Experiment [16] has as its system wheat germ agglutinin (Triticum aestivum), Alexa647-labelled. Nature of the experiment: Alexa647-WGA lectin binding to printed small molecules – biochemical, small-molecule microarray, 635/667 nm fluorescence, artefact control for SMM control-protein annotation, profiling panel (AID 1140).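 Further: score merges 667 nm feature emission with signal to noise over triplicate slides.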 The settings on record: WGA-A647 binding, 635 nm fluorescence, higher = more signal.

Experiment [17] deals with Luciferin 4-monooxygenase (Photinus pyralis) (UniProt P08659). The experiment can be described thus: inhibition of purified Photinus pyralis luciferase – biochemical, luminescence, purified enzyme, 2006 set, primary screen (AID 1141).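 Further: cell-free assay with purified firefly luciferase at 100 ng per well in PBS; test concentration not given here.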 Particulars: purified firefly luciferase, SteadyGlo luminescence, 30 min; higher = more signal, called active from +8 up or from −8 down.
Sequence of Luciferin 4-monooxygenase (Photinus pyralis) (P08659 whole entry, looked up): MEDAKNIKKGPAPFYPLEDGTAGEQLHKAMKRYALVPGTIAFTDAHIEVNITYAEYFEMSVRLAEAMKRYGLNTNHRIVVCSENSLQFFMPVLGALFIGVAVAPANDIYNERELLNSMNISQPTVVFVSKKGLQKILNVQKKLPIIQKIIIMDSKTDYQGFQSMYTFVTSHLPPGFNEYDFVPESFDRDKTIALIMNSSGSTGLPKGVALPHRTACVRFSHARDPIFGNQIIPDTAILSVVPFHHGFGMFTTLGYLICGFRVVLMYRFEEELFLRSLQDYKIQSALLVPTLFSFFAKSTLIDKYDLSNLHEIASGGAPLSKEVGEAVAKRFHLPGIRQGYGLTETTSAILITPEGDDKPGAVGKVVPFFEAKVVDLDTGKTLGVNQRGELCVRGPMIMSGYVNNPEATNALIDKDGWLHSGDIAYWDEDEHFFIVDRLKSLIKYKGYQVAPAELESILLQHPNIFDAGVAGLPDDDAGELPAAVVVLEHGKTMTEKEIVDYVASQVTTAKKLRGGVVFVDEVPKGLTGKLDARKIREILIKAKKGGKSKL

Sequence of Albumin (Bos taurus) (P02769 whole entry, looked up): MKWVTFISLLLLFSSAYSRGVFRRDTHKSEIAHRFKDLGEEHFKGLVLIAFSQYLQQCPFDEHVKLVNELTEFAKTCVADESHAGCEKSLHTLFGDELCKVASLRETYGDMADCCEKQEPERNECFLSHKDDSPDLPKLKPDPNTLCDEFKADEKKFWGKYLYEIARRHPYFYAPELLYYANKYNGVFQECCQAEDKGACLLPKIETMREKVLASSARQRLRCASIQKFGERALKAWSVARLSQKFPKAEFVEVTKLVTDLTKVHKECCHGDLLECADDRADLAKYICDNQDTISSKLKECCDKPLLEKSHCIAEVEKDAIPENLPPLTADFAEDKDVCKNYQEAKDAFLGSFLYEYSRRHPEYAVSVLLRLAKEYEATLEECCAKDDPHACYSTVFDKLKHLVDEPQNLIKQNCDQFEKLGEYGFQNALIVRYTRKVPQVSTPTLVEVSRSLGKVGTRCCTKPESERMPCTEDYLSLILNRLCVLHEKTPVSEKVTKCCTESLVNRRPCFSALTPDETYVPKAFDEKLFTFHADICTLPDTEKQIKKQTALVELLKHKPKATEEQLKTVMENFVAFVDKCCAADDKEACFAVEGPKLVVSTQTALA
Sequence of Concanavalin-A (Canavalia ensiformis) (P02866 whole entry, looked up): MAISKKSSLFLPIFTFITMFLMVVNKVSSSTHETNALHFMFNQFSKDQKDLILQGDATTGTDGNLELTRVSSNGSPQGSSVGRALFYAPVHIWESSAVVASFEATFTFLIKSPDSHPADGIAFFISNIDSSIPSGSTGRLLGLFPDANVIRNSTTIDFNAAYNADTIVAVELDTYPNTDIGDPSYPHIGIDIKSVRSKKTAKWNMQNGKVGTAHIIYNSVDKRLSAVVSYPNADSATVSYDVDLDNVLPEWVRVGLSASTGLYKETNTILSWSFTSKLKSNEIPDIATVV
Sequence of Follistatin (Homo sapiens) (P19883 whole entry, looked up): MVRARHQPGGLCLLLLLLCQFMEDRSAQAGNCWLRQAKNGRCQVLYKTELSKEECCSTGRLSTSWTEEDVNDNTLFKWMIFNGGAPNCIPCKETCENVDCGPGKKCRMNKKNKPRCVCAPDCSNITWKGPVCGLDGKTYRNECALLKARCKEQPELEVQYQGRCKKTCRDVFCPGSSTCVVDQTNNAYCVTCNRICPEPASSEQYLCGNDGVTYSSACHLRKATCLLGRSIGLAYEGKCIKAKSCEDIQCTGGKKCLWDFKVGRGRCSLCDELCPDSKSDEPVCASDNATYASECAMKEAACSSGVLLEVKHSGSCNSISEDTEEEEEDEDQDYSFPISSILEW
Sequence of Focal adhesion kinase 1 (Homo sapiens) (Q05397 whole entry, looked up): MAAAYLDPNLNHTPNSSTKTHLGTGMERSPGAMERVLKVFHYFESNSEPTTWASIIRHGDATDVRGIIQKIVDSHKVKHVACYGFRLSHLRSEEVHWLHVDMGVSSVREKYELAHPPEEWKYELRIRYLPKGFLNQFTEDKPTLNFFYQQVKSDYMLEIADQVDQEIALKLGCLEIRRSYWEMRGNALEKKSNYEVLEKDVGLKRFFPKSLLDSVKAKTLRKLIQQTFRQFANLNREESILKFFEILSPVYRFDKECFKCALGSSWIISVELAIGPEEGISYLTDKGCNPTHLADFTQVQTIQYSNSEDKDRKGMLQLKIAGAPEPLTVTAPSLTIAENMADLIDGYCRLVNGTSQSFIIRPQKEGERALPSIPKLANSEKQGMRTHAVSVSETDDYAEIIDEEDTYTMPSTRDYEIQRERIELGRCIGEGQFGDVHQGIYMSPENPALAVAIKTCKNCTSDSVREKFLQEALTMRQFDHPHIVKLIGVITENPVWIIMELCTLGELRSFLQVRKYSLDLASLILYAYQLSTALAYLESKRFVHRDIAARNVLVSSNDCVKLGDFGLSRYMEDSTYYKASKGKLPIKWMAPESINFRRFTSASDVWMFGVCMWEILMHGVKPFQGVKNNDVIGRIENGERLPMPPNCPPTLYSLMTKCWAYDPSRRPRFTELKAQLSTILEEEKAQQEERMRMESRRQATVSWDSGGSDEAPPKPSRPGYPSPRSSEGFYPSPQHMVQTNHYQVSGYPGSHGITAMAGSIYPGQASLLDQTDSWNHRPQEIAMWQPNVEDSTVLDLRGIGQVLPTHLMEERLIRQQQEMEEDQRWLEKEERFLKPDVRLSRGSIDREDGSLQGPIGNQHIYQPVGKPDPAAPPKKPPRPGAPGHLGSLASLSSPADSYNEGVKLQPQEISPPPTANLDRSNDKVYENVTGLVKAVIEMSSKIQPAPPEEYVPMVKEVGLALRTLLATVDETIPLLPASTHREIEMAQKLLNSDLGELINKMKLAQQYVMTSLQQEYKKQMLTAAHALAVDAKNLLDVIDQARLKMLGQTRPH

Regarding `COCCOC(=O)N1C(=O)[C@@]2(c3ccccc31)[C@H](c1ccccc1OCCO)N1[C@H](c3ccccc3)[C@H](c3ccccc3)OC(=O)[C@H]1[C@@H]2C(=O)N1CCN(c2ncccn2)CC1`, the composite z-score in the experiment with Albumin (Bos taurus) was 0.493; in [2], -0.0345; in experiment [3], -0.0756; in [4], 0.521; in experiment [5], 1.59; in [6], 0.218. The composite z-score in the experiment on Sam68 (KHDRBS1) worked out at 1.29; in experiment [7] it was 0.0792; in experiment [8], 1.11; in [9] it was 1.22; in [10], 1.15; in [11], 0.1. The composite z-score in [12] is 0.64; in experiment [13], 0.755; in experiment [14], 0.385; in the experiment on Lefty1 it was 0.962; in experiment [16], 1.1. For the same molecule, the composite Z-score in experiment [1] is 1.6 (inactive). Also, the z-score was -1.21 in experiment [15] and -0.388 (inactive) in [17].

In the case of `Cc1ccc(S[C@]2(C(=O)O)CC(=O)N(C(C)C)[C@@H]2c2ccc(CO)cc2I)cc1`, the composite z-score turned out to be 0.162 with Albumin (Bos taurus); 0.208 in [2]; 0.164 in experiment [3]; 0.566 in experiment [4]; 1.99 in experiment [5]; 0.73 in experiment [6]. The composite z-score in the experiment with Sam68 (KHDRBS1) is 0.784; in experiment [7], -0.17; in experiment [8], 1.03; in experiment [9], 3.36; in experiment [10] it was 0.476; in [11] it was 0.929. In addition, the composite z-score is 0.432 in [12]; 1.12 in experiment [13]; 0.253 in experiment [14]; -0.176 in the experiment with Lefty1; 0.939 in [16]. In experiment [1], the composite Z-score is 0.556 (inactive). The values for the z-score in [15] and in experiment [17] were 1.33 and -2.26 (inactive), respectively.

Take `COc1cc2c(cc1O)C(C1CC1)N(Cc1sc3ccccc3c1Cl)CC2` (stereo not given): the composite z-score with Albumin (Bos taurus) is 0.718; in [2], -0.152; in experiment [3], -0.0984; in experiment [4], 0.76; in experiment [5], 2.69; in [6], 0.862. The composite z-score with Sam68 (KHDRBS1) is 0.888; in experiment [7] it was 0.185; in experiment [8], 0.0387; in experiment [9] it was 1.53; in [10] it was 0.87; in experiment [11], -0.0249. The composite z-score in [12] was 0.762; in experiment [13], 0.439; in experiment [14], 0.124; with Lefty1 it was -0.619; in experiment [16], 0.402. For the same molecule, the composite Z-score in experiment [1] is -0.909 (inactive). Moreover, the values for the z-score in [15] and in [17] were -1.55 and -0.593 (inactive), respectively.

Regarding `COCCOC(=O)N1C(=O)[C@@]2(c3ccccc31)[C@H](c1ccc(O)cc1)N1[C@H](c3ccccc3)[C@H](c3ccccc3)OC(=O)[C@H]1[C@@H]2C(=O)Nc1nc2ccccc2s1`, the composite z-score is 0.827 with Albumin (Bos taurus); 0.351 in experiment [2]; -0.0956 in experiment [3]; 0.498 in experiment [4]; 1.98 in [5]; 0.384 in experiment [6]. Also, the composite z-score is 1.3 with Sam68 (KHDRBS1); -0.172 in [7]; 1.2 in experiment [8]; 1.97 in experiment [9]; 1.17 in experiment [10]; 0.475 in experiment [11]. Moreover, the composite z-score in experiment [12] worked out at 0.961; in experiment [13] it was 0.695; in experiment [14], 0.408; in the experiment on Lefty1, 0.259; in experiment [16] it was 1.14. The composite Z-score in [1] is -0.434 (inactive). In addition, the figures for the z-score in experiment [15] and in experiment [17] were -2.42 and -1.32 (inactive), respectively.

`CN(C)C(=O)[C@]1(Cc2ccccc2N=[N+]=[N-])N=C(c2ccc(OCCCO)cc2)O[C@@H]1c1ccccc1N=[N+]=[N-]`: the composite z-score in the experiment with Albumin (Bos taurus) came out at 0.872; in [2] it was 0.201; in experiment [3] it was 0.134; in experiment [4], 0.556; in experiment [5] it was 2.85; in experiment [6] it was 0.274. In addition, the composite z-score is 1.29 with Sam68 (KHDRBS1); -0.206 in [7]; 1.14 in experiment [8]; 2.42 in experiment [9]; 1.18 in experiment [10]; 0.646 in [11]. Moreover, the composite z-score turned out to be 1.01 in experiment [12]; 1.27 in experiment [13]; 1.26 in experiment [14]; 0.513 with Lefty1; 1.21 in experiment [16]. Moreover, the composite Z-score in experiment [1] is -1.05 (inactive). Moreover, the values for the z-score in experiment [15] and in [17] were 1.1 and -3.94 (inactive), respectively.

For the molecule `O=C(NCCN1CCOCC1)C1N=C(c2ccc(OCCCO)cc2)N(c2ccccc2)O1` (stereo not given), the composite z-score with Albumin (Bos taurus) was 0.439; in experiment [2], 0.0261; in [3], 0.119; in experiment [4], 0.835; in experiment [5], 2.79; in experiment [6] it was 0.908. In addition, the composite z-score stood at 1.3 with Sam68 (KHDRBS1); 1.41 in [7]; 0.691 in experiment [8]; 1.22 in experiment [9]; 1.29 in [10]; 0.124 in experiment [11]. Besides, the composite z-score in experiment [12] amounted to 0.545; in experiment [13], 1.52; in experiment [14], 1.58; with Lefty1 it was 0.813; in experiment [16] it was 0.61. Further, the composite Z-score in [1] is 0.267 (inactive). The z-score in [15] is 1.23; in experiment [17], -8.16 (active).
